Source: PubChem BioAssay AID651871 (Sanford-Burnham Center for Chemical Genomics, 2012)
Where “and” joins values, the source holds several entries; their conditions need not be identical. Equal values may be shown once.

Each molecule was assayed on HL-1 (assay: cardiomyocyte survival under oxidative or metabolic stress – cell-based, panel, H9c2 and HL-1, ATP luminescence, set 2, SAR follow-up (AID 651871;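 also: cells exposed to stressor for 2 h before ATP readout; reference of the scale not given here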)). Details: H9c2/HL-1 cardiomyocytes, H2O2 oxidative stress; with H2O2, run 4, at 79 µM (top of the series).
Work on COc1cc(-c2cc(C(=O)Nc3cccc(C(=O)NCc4ccccc4)c3)c3ccccc3n2)cc(OC)c1OC yielded an activity (protection/inhibition) of 17.9%.
CCOC(=O)c1cccc(NC(=O)CNC(=O)c2cc(-c3cc(OC)c(OC)c(OC)c3)nc3ccccc23)c1 was tested, and the activity (protection/inhibition) was 25.9%.
In the case of COc1ccc2nc(-c3cc(OC)c(OC)c(OC)c3)cc(C(=O)NCC(=O)Nc3ccc(C(C)=O)cc3)c2c1, the activity (protection/inhibition) is reported as 37.2% and 50%.
With COc1ccc2c(c1OC)C(=O)N1c3ccccc3C(=O)N(Cc3cccc(Cl)c3Cl)C21 (centres undefined) the activity (protection/inhibition) was 8.81% and -13.3% and 3.82%.
